This is an account of results in the OligoGym collection.
Also: reference of the scale not given here.

One test addresses F2R. The test can be described thus: pooled miR-30 sensor sort-seq; sequence = guide strand. The following applies: shRNA.
Consider TTATTCAGGTTACTAGAGCAGG, for which the sensor-assay potency score (higher = more potent) was -0.622.

As for TACACATACATCACACTCTATG, the sensor-assay potency score (higher = more potent) was -1.1. Take TTAATAACTTAAACCTTGCCGT: the sensor-assay potency score (higher = more potent) was 0.203. For the sequence TTCCTGAGAAGAAATGACCGGG, the sensor-assay potency score (higher = more potent) was determined as 0.496.

TTATTGATGGAGACTAATCTGT: the sensor-assay potency score (higher = more potent) was -0.475.

The sequence TAGGATATCACATTCTGCTTTG yielded a sensor-assay potency score (higher = more potent) of -0.448.

With TAATAACTTAAACCTTGCCGTC, the sensor-assay potency score (higher = more potent) is -1.01. Regarding TTCAGGGCTAAACTCTACCAAC, the sensor-assay potency score (higher = more potent) was -1.3.

For ACAAACAGCACATCTGCCGTGG, the sensor-assay potency score (higher = more potent) was -0.289. Same read-out and setting: as for TAACACCGTCATCTCGTCCTGT, the figure is -0.174; as for TACACCACAGCCAGAAACCGGT, -0.606; as for AAACACTAGAACTTCTACGCAC, 0.254.

The target in the next test is FABP1. The description is as above. Conditions: shRNA.
In the case of AACCACTGTCTTGACTTTCTCC, the sensor-assay potency score (higher = more potent) is -0.372. Same read-out and setting: as for TCCAACTGAACCACTGTCTTGA, the figure is -0.148; as for TTTTTGAAAGTTGTCACCAGTT, -0.333. For TGAACCACTGTCTTGACTTTCT, the sensor-assay potency score (higher = more potent) is -0.394. Still for that read-out and setting: under ATTCTCTTGAAGACAATGTCAC stands -0.0218. Same read-out and setting: as for TTGAAGACAATGTCACCCAATG, the figure is -1.17; as for TCGTTTTGGATCACTTTGGACC, -1.43; as for TTATTGTCACCTTCCAACTGAA, -0.686. Consider TTTGGATCACTTTGGACCCAGC, for which the sensor-assay potency score (higher = more potent) was -1.41. TCTTGAAGACAATGTCACCCAA gave a sensor-assay potency score (higher = more potent) of 0.0461. As to TTTTGGATCACTTTGGACCCAG, the sensor-assay potency score (higher = more potent) is -0.408.

Turning to TGAACTTGAAGTGCTTCCCATT, the sensor-assay potency score (higher = more potent) is -0.823. On the same count and under the same terms, as for TTTATTGTCACCTTCCAACTGA, the figure is 0.758; as for TATTGTCACCTTCCAACTGAAC, -1.49. Still for that read-out and setting: under TTGTCTCCAGCTCACATTCCTC stands -1.37. In the case of TTCCAACTGAACCACTGTCTTG, the sensor-assay potency score (higher = more potent) was -1.23.

With TTTCCTGGCTCTGCAGTTGGTA, the sensor-assay potency score (higher = more potent) is -0.913.

On to TTTGAAAGTTGTCACCAGTTTA, for which the sensor-assay potency score (higher = more potent) was -0.997. Sequence TTCCGGCAGACCGATTGCCTTC gave a sensor-assay potency score (higher = more potent) of -1.36. On the same count and under the same terms, under TTGAGTTCGGTCACAGACTTGA stands -0.0189; under TTTTGAAAGTTGTCACCAGTTT, -0.569; under ACTGTCTTGACTTTCTCCCCTG, -0.45. On the same count and under the same terms, under TTCCTGGCTCTGCAGTTGGTAC stands -1.83.

The target in a further test is FABP9. The test is described as above. Conditions: shRNA.
TTACATTCCACTACCATTTTTT came in with a sensor-assay potency score (higher = more potent) of -0.986. On the same count and under the same terms, as for TTTACTTTCCGGTTGTCTGCTG, the figure is 0.767; as for TTAGTGTCCTGGAAAGAACTTT, -0.461. Regarding TTACTTTCCGGTTGTCTGCTGT, the sensor-assay potency score (higher = more potent) is -0.00906. Still for that read-out and setting: as for AACACTAATAGTTACTGTCGGT, the figure is -0.48.
